Screening data from PubChem BioAssay.
The list is not random: actives were taken first. Their share in the collection is about 1.5%.
NTR1 ag = agonists of human neurotensin receptor NTR1; P30989; NTR1-U2OS beta-arrestin-GFP spot imaging, agonist mode; activation, % at 20 µM; hit rate 0.17% among 330,000;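 active = activation at or above 40% of the spot to cytoplasm intensity ratio, with at least 20 cells analyzed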
TLR9-MyD88 inh = inhibitors of human TLR9-MyD88 binding; AID 504734; Q9NR96+Q99836; CHO BLA complementation TLR9-MyD88, CCF4 FRET ratio; hit rate 0.21% among 340,000; inhibition, % at 4.98 µM;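 active = inhibition above the mean over all tested compounds plus 3 SD, cut at about 21% in these data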
TLR4 MyD88 comp = inhibitors of human TLR4-MyD88 binding; HeLa CL3-4 TLR4/MyD88 BLA complementation, FRET ratio; inhibition, % at 8.4 µM; hit rate 0.18% among 200,000; in the data active = inhibition above about 25%
ABHD5-PLIN5 inh = ABHD5-PLIN5 protein interaction inhibition; Split G. princeps luciferase complementation, luminescence, 4 h; inhibition, % at 4 µM; hit rate 0.78% among 360,000; AID 602281;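 active = inhibition above the mean inhibition across every tested compound plus 3 SD, cut at about 22% in these data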
B2AR ag = agonists of human beta-2 adrenergic receptor inducing internalization; Am2.2-beta2AR cells, FAP receptor internalization, flow cytometry; P07550; AID 504454; hit rate 0.43% among 340,000; response, % (no concentration beside the values);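 active = response above a set limit, near 3 SD of response in nonfluorescent compounds, cut at about 42% in these data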
NOD2 RIPK2 PPI = blocks binding of human NOD2 to RIPK2. inhibition, % at 4.98 µM. O43353. CHO BLA complementation NOD2-RIPK2, CCF4 ratio. hit rate 0.38% among 360,000; in the data active = inhibition above about 21%
Target sequence (O43353 whole entry, looked up): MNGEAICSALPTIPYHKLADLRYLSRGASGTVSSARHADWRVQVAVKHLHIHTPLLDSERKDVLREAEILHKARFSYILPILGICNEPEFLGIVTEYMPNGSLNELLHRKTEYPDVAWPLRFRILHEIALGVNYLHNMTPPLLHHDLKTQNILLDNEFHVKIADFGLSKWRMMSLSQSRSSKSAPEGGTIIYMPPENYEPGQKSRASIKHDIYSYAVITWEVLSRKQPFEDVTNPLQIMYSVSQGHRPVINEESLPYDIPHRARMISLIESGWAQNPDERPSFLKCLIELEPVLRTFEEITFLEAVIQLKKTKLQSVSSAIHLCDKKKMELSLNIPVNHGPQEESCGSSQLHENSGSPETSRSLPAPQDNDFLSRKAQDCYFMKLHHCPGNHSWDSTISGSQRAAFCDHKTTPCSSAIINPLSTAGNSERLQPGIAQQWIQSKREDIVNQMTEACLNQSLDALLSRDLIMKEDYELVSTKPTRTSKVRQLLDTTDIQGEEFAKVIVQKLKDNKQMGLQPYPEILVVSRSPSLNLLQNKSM
ABHD5-PLIN5 conf = confirmation of human ABHD5-PLIN5 interaction inhibitors; shares compounds with ABHD5-PLIN5 inh; biochemical ABHD5-PLIN5 interaction, luminescence; inhibition, % at 4 µM; hit rate 67% among 2,200; in the data active = inhibition above about 23%
HNF4 counter = active in HNF4 split-luciferase counter-screen for ABHD5-PLIN5 inhibitors | shares compounds with ABHD5-PLIN5 inh | HNF4 dimerization, luminescence, biochemical | inhibition, % at 4 µM | hit rate 77% among 2,200 | AID 651674;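 active = mean inhibition across replicate wells exceeding the computed hit threshold, cut at about 13% in these data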;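 also: light from luciferase halves that rejoin when HNF4 fusion proteins dimerize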
Of the large screens only hits and unclear results are named; the others gave an inactive call (follow-up assays come after a bar, where shown).

O=C(C[C@H]1C[C@H](C(=O)N2CCOCC2)[C@@]2(CCC3CCCC3)c3[nH]c4cc(-c5ccco5)ccc4c3CCN2C1=O)NCc1cccc(C(F)(F)F)c1	ABHD5-PLIN5 inh 23 (no result: TLR4 MyD88 comp) | ABHD5-PLIN5 conf inactive | HNF4 counter inactive
Cc1ccc(NC(=O)CC2S/C(=N/N=C/c3c[nH]c4ccccc34)NC2=O)cc1 (centres undefined)	ABHD5-PLIN5 inh 26 | ABHD5-PLIN5 conf inactive | HNF4 counter 14
CC(=O)C(=Cc1ccc(Cl)cc1)C(=O)c1ccccc1	ABHD5-PLIN5 inh 85 (no result: NTR1 ag, TLR9-MyD88 inh, TLR4 MyD88 comp, B2AR ag) | ABHD5-PLIN5 conf 102 | HNF4 counter 98
COCCCNC(=O)C[C@H]1C[C@H](C(=O)N2CCOCC2)[C@@]2(CCC3CCCC3)c3[nH]c4cc(-c5ccco5)ccc4c3CCN2C1=O	none (no result: TLR4 MyD88 comp)
Cc1ccc(-c2nc(=S)c3c(n2Cc2ccco2)CCCC3)cc1	none (no result: NTR1 ag)
CCN1c2ccccc2NC2N=C(OC)C(c3ccccc3)C21 (centres undefined)	ABHD5-PLIN5 inh 48 | ABHD5-PLIN5 conf inactive | HNF4 counter 13
CN(C)CCCNC(=O)c1ccccn1	none
O=c1[nH]c(/C=C\c2cccc(O)c2)nc(O)c1[N+](=O)[O-]	ABHD5-PLIN5 inh 52 (no result: TLR4 MyD88 comp) | ABHD5-PLIN5 conf 52 | HNF4 counter 43
COc1cc(NCC2COc3c(ccc(OC)c3OC)C2=O)c([N+](=O)[O-])cc1OC (centres undefined)	none (no result: NTR1 ag, TLR9-MyD88 inh, TLR4 MyD88 comp, B2AR ag)
O=C(O)c1cccc(-n2nnnc2SCc2ccccn2)c1	none
CC(O)(c1cccc(F)c1)c1nc(-c2csc3ccccc23)cs1 (centres undefined)	none (no result: NTR1 ag, TLR9-MyD88 inh, TLR4 MyD88 comp, B2AR ag)
CC(=O)Nc1ccc(C(=O)N2CCCCC2c2cc(C(=O)NC(C)C)no2)cc1 (centres undefined)	none (no result: NTR1 ag, TLR9-MyD88 inh, TLR4 MyD88 comp, B2AR ag)
Cc1ccccc1Nc1nc2nonc2nc1N1CCOCC1	ABHD5-PLIN5 inh 25 (no result: NTR1 ag) | ABHD5-PLIN5 conf inactive | HNF4 counter inactive
COc1cccc(-c2cc(CNC(=O)[C@H]3O[C@@H](n4ccc(N)nc4=O)[C@H](O)[C@@H]3O)no2)c1	none (no result: NTR1 ag, TLR9-MyD88 inh, TLR4 MyD88 comp, B2AR ag)
CCCC(=O)NC(c1ccco1)c1cc([N+](=O)[O-])c2cccnc2c1O (centres undefined)	ABHD5-PLIN5 inh 35 | ABHD5-PLIN5 conf inactive | HNF4 counter 24
Cc1cc(C)c(C(CC(=O)c2cccs2)C(C#N)C#N)c(C)c1 (centres undefined)	ABHD5-PLIN5 inh 24 | ABHD5-PLIN5 conf 64 | HNF4 counter 41
COc1ccc(CNC(=O)C[C@H]2C[C@H](C(=O)N3CCOCC3)[C@@]3(CCC4CCCC4)c4[nH]c5cc(-c6ccco6)ccc5c4CCN3C2=O)cc1OC	ABHD5-PLIN5 inh 29 (no result: TLR4 MyD88 comp) | ABHD5-PLIN5 conf inactive | HNF4 counter 13
CCOC(=O)/C(=C\c1ccccc1)C(=O)c1cc(C(C)=O)c(Nc2ccccc2)s1	none
NC(=O)c1cc2cc(Br)ccc2oc1=NCc1ccccc1	ABHD5-PLIN5 inh 62 | ABHD5-PLIN5 conf inactive | HNF4 counter 29
COc1ccc(C(=O)NCCNc2nc3cc(C)cc(C)c3cc2C#N)nc1	none (no result: NTR1 ag, TLR9-MyD88 inh, TLR4 MyD88 comp, B2AR ag)
Cc1cc(C(=O)NNC(=O)/C=C/c2ccco2)c(C)o1	ABHD5-PLIN5 inh 42 (no result: TLR4 MyD88 comp) | ABHD5-PLIN5 conf 66 | HNF4 counter 49
O=C(Nc1cc(Cl)cc2c1-c1ccc(Cl)cc1C2O)C(Cl)Cl (centres undefined)	none (no result: NTR1 ag, TLR4 MyD88 comp)
O=C(O)c1ccccc1NS(=O)(=O)c1cccc(C(F)(F)F)c1	none
O=C1NC(=O)C2(CCC(C3CCCCC3)CC2)N1 (centres undefined)	none (no result: NTR1 ag, TLR4 MyD88 comp)
CCCCN(C)CC(O)Cn1cc(/C=C/C(=O)c2ccc(OCC)cc2)c2ccccc21 (centres undefined)	none (no result: TLR9-MyD88 inh, TLR4 MyD88 comp, ABHD5-PLIN5 inh, B2AR ag, NOD2 RIPK2 PPI)
CCOc1ccc(S(=O)(=O)N2CCOCC2)c2ccccc12	none (no result: TLR4 MyD88 comp)
O=C(O)/C=C/c1cccc(OCc2ccccc2)c1	none
CN(C)CCCNC(=O)C[C@H]1C[C@H](C(=O)N2CCOCC2)[C@@]2(CCC3CCCC3)c3[nH]c4cc(-c5ccco5)ccc4c3CCN2C1=O	ABHD5-PLIN5 inh 25, B2AR ag 63 (no result: TLR4 MyD88 comp) | ABHD5-PLIN5 conf inactive | HNF4 counter inactive
CCN(C(=O)c1ccc(NC(C)=O)cc1)c1ccccc1	none
COc1ccc(C=C(C(=O)c2ccccc2)c2ccccc2)cc1	none (no result: NTR1 ag, TLR9-MyD88 inh, TLR4 MyD88 comp, B2AR ag)
CN(C)CCCNC(=O)c1ccc(-c2nc(-c3ccc(Cl)cc3)cs2)cc1	ABHD5-PLIN5 inh 27 | ABHD5-PLIN5 conf 22 | HNF4 counter inactive
